# Menin MLL FP FL – menin-MLL binding inhibition, fluorescein peptide | Fluorescence polarization, fluorescein-MLL peptide displacement from menin | FP activity change, % at 61.4 µM | 290,000 tested, under 10 active | AID 1766; active = well fitted curve in the direction sought with a large enough effect in the polarisation, not every such curve was filed as active; inconclusive = small, poorly fitted or top-dose-only effect, or effect the other way, or a change in a side signal; inactive = no such curve, though single readings can be large or run the other way; the % refers to the polarisation; also: % of control where 0% means no effect
# KCNH2 WT inh – KCNH2 (human, wildtype) channel inhibition. Q12809. activity change, % at 1.84 µM. 340,000 compounds, 0.37% hits. U2OS, BacMam KCNH2, thallium flux FluxOr; active compounds read low;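 active = maximum activity change below -70%; inconclusive = maximum activity change between -70% and -50%; inactive = maximum activity change above -50%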; also: % is scaled to controls: 0 for no effect and ±100 for the full control effect
#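 U2OS cells transduced with wild-type KCNH2 virus are loaded with FluxOr dye for 45 min, and thallium flux is measured in kinetic reads before and after stimulation buffer. Rate constants are normalized to DMSO controls.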
# KCNH2 3.1 block – blocks the human KCNH2 3.1 channel isoform; U2OS KCNH2 3.1, thallium flux FluxOr; active compounds read low; activity change, % (tested at about 1.8 µM); 340,000 compounds, 0.95% hits;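 active = maximum activity change below -70%; inconclusive = maximum activity change from -70% to -50%; inactive = maximum activity change above -50%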;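 also: thallium influx rate constant from kinetic fluorescence after stimulation buffer; % is scaled to controls: 0 for no effect and ±100 for the full control effect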
#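 Normalized rate constant (relative to positive and negative DMSO controls) derived from a 2 min kinetic fluorescence read after stimulation; U2OS cells expressing the 3.1 isoform via virus at 1.77 x 10^8 /mL.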
# MLL CXXC-DNA inh – blocks binding of human MLL CXXC domain to DNA; 290,000 compounds, 0.037% hits; Q03164; Potency, µM (series often up to 115 µM), for the others: at the highest dose activity change, negative = inhibition, actives largely listed as inhibitors; MLL-CXXC / FITC-HOXA9 DNA fluorescence polarization; active = well fitted inhibition curve with a large enough effect in the polarisation, with a control signal flat, not every such curve was filed as active; inconclusive = small, poorly fitted or top-dose-only effect, or effect the other way, or a change in a side signal; inactive = no such curve, though single readings can be large or run the other way; the % refers to the polarisation; also: potency is read from the fitted curve at half-maximal effect
#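 Steps: dispense CXXC domain solution (7 uM) → pin compounds or unlabeled HOX-A9 DNA control → 5 min ambient → add FLSN-HOX-A9 solution (50 nM) → spin → 30 min ambient → fluorescence polarization. Tris pH 7.5/NaCl/DTT/BSA buffer.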
# Menin-MLL TR inh – menin-MLL binding inhibition, Texas Red mutant peptide; Potency, µM (top dose mostly 61.6 µM), for the others: at the top dose FP activity change, negative = inhibition, actives largely listed as inhibitors; 270,000 compounds, 0.23% hits; O00255; Menin + Texas Red MLL mutant peptide, fluorescence polarization; active = well fitted inhibition curve with a large enough effect in the polarisation, with a control signal flat, not every such curve was filed as active; inconclusive = small, poorly fitted or top-dose-only effect, or effect the other way, or a change in a side signal; inactive = no such curve, though single readings can be large or run the other way; the % refers to the polarisation; also: potency is read from the fitted curve at half-maximal effect; % of control where 0% means no effect
# MLL CXXC FP-Fl – inhibitors of human MLL CXXC domain-DNA interaction. Potency, µM (top dose mostly 345 µM), for inactives: at the highest dose activity change, negative = inhibition, most hits filed as inhibitors. AID 624160. 200 compounds, 70% hits. shares compounds with MLL CXXC-DNA inh. MLL CXXC-DNA binding, fluorescein FP; also: potency is read from the fitted curve at half-maximal effect; nearly all actives have a fitted effect of over 80% in size
# MLL CXXC FP-TR – MLL CXXC-DNA interaction inhibition, Texas Red FP. Potency, µM (top dose mostly 345 µM), inactives show at the highest dose activity change, negative = inhibition, most hits filed as inhibitors. shares compounds with MLL CXXC-DNA inh. 200 compounds, 40% hits. MLL CXXC-DNA binding, Texas Red fluorescence polarization. AID 624161; also: potency is read from the fitted curve at half-maximal effect; % is scaled to controls: 0 for no effect and ±100 for the full control effect; nearly all actives have a fitted effect of over 75% in size
# MLL CXXC TRF – MLL CXXC-DNA interaction inhibition, HTRF readout; shares compounds with MLL CXXC-DNA inh; MLL CXXC-DNA binding, HTRF, biochemical; Potency, µM (doses to about 172 µM), for the others: top-dose activity change, negative = inhibition, hits mostly inhibitors; 210 compounds, 30% hits; also: % is scaled to controls: 0 for no effect and ±100 for the full control effect; nearly all actives have a fitted effect of over 80% in size
# An asterisk follows results filed as active; u = inconclusive; x = no result given. Hits are enriched below; roughly 1.1% of the tested compounds scored in any of these assays. Unless noted, calls follow the shape of the dose curve; as a rule, active = well fitted inhibition curve with a large enough effect; inconclusive = small, poorly fitted or top-dose-only effect; inactive = no such curve, though single readings can be large or run the other way.
SMILES,Menin MLL FP FL,KCNH2 WT inh,KCNH2 3.1 block,MLL CXXC-DNA inh,Menin-MLL TR inh,MLL CXXC FP-Fl,MLL CXXC FP-TR,MLL CXXC TRF
Cc1[nH]n(-c2ccccc2)c(=O)c1N=Nc1cccc(C(=O)O)c1,3.9,-10.3,0.6,u,u,14.2µM*,u,34.0%
C=C1CC2C(=O)N(Cc3ccccc3)C(C(=O)O)C1N2C(=O)OC(C)(C)C (stereo not drawn),-0.6,x,x,x,-8.2%,x,x,x
CCOC(=O)C1(Cc2cccc(OC)c2)CCCN(CCO)C1 (stereo not drawn),10.7,2.4,0.9,-5.7%,-2.0%,x,x,x
N#C/C(=C\c1cccs1)C(=O)c1ccccc1,0.8,0.5,-1.8,u,x,3.2%,113µM*,-13.9%
CCCCCCCC(=O)N/N=C/c1cccnc1,-3.3,-6.9,-7.0,21.8%,5.4%,x,x,x
COc1ccccc1NS(=O)(=O)c1ccc(C(=O)NCC(c2cccs2)N2CCOCC2)cc1 (stereo not drawn),x,-15.3,12.5,x,x,x,x,x
CC(=O)OCCn1c2nc(=O)[nH]c(=O)c-2nc2cc(C)c(C)cc21,u,-4.2,-17.4,u,-2.0%,1.79µM*,2.4%,13.6%
CC(=O)N[C@@H](CCC(=O)O)C(=O)O,-4.0,x,x,u,-2.6%,x,x,x
CCC(C)c1ccc(NC(=O)Nc2cccnc2)cc1 (stereo not drawn),-6.3,2.8,13.8,u,u,-6.8%,u,0.7%
CC(=O)Oc1ccc(C(=O)Nc2ccc(S(=O)(=O)N3CCOCC3)cc2)cc1,-11.6,5.1,-17.1,18.0%,u,x,x,x
O=C(O)c1cccc2c1C(=O)c1cc([N+](=O)[O-])ccc1-2,x,3.8,-7.5,x,x,x,x,x
COc1ccc(OCC(O)Cn2c(=N)n(Cc3ccccc3)c3ccccc32)cc1 (stereo not drawn),-0.8,-0.6,-6.9,u,u,x,x,x
O=C(O)c1ccc(COc2ccccc2C=C2C(=O)c3ccccc3C2=O)cc1,4.3,14.1,-0.8,17.8µM*,26.6%,17.9µM*,56.5µM*,76.9µM*
CCc1ccccc1NC(=O)C1CCN(S(C)(=O)=O)CC1,x,-12.4,-7.4,x,x,x,x,x
O=C(NCCc1c[nH]c2ccccc12)c1ccccc1O,1.6,x,x,x,u,x,x,x
CCOC(=O)/C=C(\C)Sc1cc(O)c2ccccc2c1O,-7.2,-3.9,8.7,31.6µM*,x,u,u,19.3µM*
CCCC(=O)OC[C@@H](OC(=O)CCC)[C@@H](OC(=O)CCC)[C@H](Cn1c2nc(=O)[nH]c(=O)c-2nc2cc(C)c(C)cc21)OC(=O)CCC,u,x,x,u,-21.0%,14.2µM*,u,22.6%
COC(=O)c1c(C)[nH]c(C)c1-c1ccc(C)cc1,5.2,0.5,-12.4,u,-0.8%,17.9µM*,u,-7.5%
O=C1/C(=N\S(=O)(=O)c2cccs2)C([n+]2cccc(Cc3ccccc3)c2)=C([O-])c2ccccc21,u,0.4,-6.1,25.1µM*,x,142µM*,u,68.8%
CC1CCC(NC(=O)c2nn(C)c3c2CSc2ccccc2-3)CC1 (stereo not drawn),x,10.3,-28.7,u,x,x,x,x
C=CCN(C(=O)CSc1nc2c(sc3ccccc32)c(=O)n1CCN(CC)CC)c1ccccc1,1.4,-8.0,-43.2,5.4%,u,x,x,x
COc1cc(/C=C(\C#N)C(=O)Nc2ccc(C(=O)O)cc2)ccc1OC(=O)c1cccc(F)c1,u,-9.3,3.5,u,28.5%,2.9%,36.7%,-48.5%
CCOC(=O)c1ccccc1NC(=O)COC(=O)CC1CCCCC1,-1.4,-2.1,0.4,-3.4%,-9.1%,x,x,x
CCN(CC(=O)Nc1c(F)cccc1F)C(=O)c1ccc2c(c1)C(=O)N(c1ccccc1C)C2=O,x,-2.5,4.6,x,x,x,x,x
